# Results published in PubChem BioAssay.
# For part of these data: Measured potencies and affinities stand elsewhere. Activity calls are given as the source filed them.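 How the source made its calls, unless noted: active means earlier screen potentiator hit that boosts the TRPC4 ion channel at some dose, with a dose response; inactive means no potentiation, no dose response, or not a prior hit.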
# Columns and labels:
# [1] = test system: TRPC4 beta (transient receptor potential cation channel C4), mouse; assay: TRPC4 cation channel opening, retest – cell-based, Fluo4 calcium, HEK293 TRPC4beta/mu-opioid, duplicates, 10 µM, confirmation (AID 2426;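 active means fluorescence ratio normalized to control raised more than 50% in primary screen plus both repeat runs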); details: Fluo4 calcium fluorescence, at 10 µM; active compounds read high
# [2] = test system: transient receptor potential cation channel C4 beta (TRPC4), mouse; assay: TRPC4 cation channel opening, second retest – cell-based, second round, Fluo4, HEK293 TRPC4beta/mu-opioid, 1 µM, confirmation (AID 2461;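 active means primary screen active and over 50% activation in each of two duplicate runs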); details: Fluo4 calcium fluorescence, at 1 µM; active compounds read high
# [3] = test system: TRPC4 (transient receptor potential cation channel C4 beta), mouse; assay: potentiation of DAMGO EC20 TRPC4 response – cell-based, second round, Fluo-4, HEK293 TRPC4beta/mu-opioid, 1 µM, confirmation (AID 2554;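 active means primary screen hit whose fluorescence ratio, in both repeats, exceeds the weak agonist control mean by 3 SD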); details: DAMGO EC20, Fluo-4 calcium flux, at 1 µM; active compounds read high
# [4] = test system: TRPC4 beta (transient receptor potential cation channel C4), mouse; assay: potentiation of DAMGO EC20 TRPC4 response – cell-based, Fluo-4, HEK293 TRPC4beta/mu-opioid, confirmation (AID 2555;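 active means primary screen hit whose calcium fluorescence ratio, in both repeats, exceeds the weak agonist control mean by 3 SD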); details: DAMGO EC20, Fluo-4 calcium flux, at 10 µM; active compounds read high
# [5] = molecular target: Short transient receptor potential channel 4 (Mus musculus) (UniProt Q9QUQ5); assay: blockers of DAMGO-evoked TRPC4 calcium flux – cell-based, Fluo4, HEK293 TRPC4beta/mu-opioid, confirmation (AID 2636;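 active means calcium signal cut by more than 3 SD below the full-agonist control yet still positive, in both repeats and the earlier primary screen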); details: at 10 µM; active compounds read high
# [6] = molecular target: Short transient receptor potential channel 4 (Mus musculus) (UniProt Q9QUQ5); assay: blockers of DAMGO-evoked TRPC4 calcium flux – cell-based, second round, Fluo4, HEK293 TRPC4beta/mu-opioid, 1 µM, confirmation (AID 2637;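 active means calcium signal ratio cut to more than 3 SD under the fully stimulated control mean yet still positive, in both repeats and the primary screen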;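 on inhibition: percent of integrated ratio relative to wells lacking test compound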); details: at 1 µM; active compounds read high
# [7] = molecular target: Short transient receptor potential channel 4 (Mus musculus) (UniProt Q9QUQ5); assay: calcium entry via TRPC4 opening agents – cell-based, HEK293 TRPC4/mu-opioid, Fluo-4 calcium, dose response (AID 434937;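 active means primary screen activator hit with a dose response curve and TRPC4 channel activation at any tested dose; inactive means no activation, no dose response, or not a primary hit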)
# [8] = molecular target: Short transient receptor potential channel 4 (Mus musculus) (UniProt Q9QUQ5); assay: potentiation of DAMGO-evoked TRPC4 calcium signal – cell-based, HEK293 TRPC4/mu-opioid, Fluo-4 calcium, EC20 DAMGO, dose response (AID 434941);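 further: calcium entry triggered by an EC20 dose of DAMGO at the co-expressed mu-opioid receptor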
# [9] = molecular target: Short transient receptor potential channel 6 (Mus musculus) (UniProt Q61143); assay: TRPC6 blockade by TRPC4 inhibitor hits – cell-based, HEK293, membrane potential dye, duplicate, selectivity assay for TRPC4 inhibitor project, confirmation (AID 434948;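 active means active in primary screen and both duplicates, each dropping signal beyond three positive-control SD with fluorescence still positive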); details: HEK293 TRPC6, membrane potential dye fluorescence, at 10 µM, stimulated with maximal-effect acetylcholine; active compounds read high
# [10] = molecular target: Short transient receptor potential channel 6 (Mus musculus) (UniProt Q61143); assay: TRPC6 opening by TRPC4 activator hits – cell-based, HEK293, membrane potential dye, duplicate, selectivity assay for TRPC4 activator project, confirmation (AID 434950;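 active means membrane potential signal rise above negative control mean plus 3 SD in both duplicates, also active in the earlier TRPC4 screen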); details: HEK293 TRPC6, membrane potential fluorescence, at 10 µM; activation: active compounds read high; outcome: activation
# [11] = molecular target: Short transient receptor potential channel 6 (Mus musculus) (UniProt Q61143); assay: positive modulators of mouse TRPC6 channel – HEK293 cells, membrane potential dye, duplicate, selectivity assay for TRPC4 potentiator project, confirmation (AID 434952;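 active means compound raising the membrane signal above positive-control mean plus 3 SD in both repeats, and a primary screen hit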); details: HEK293 TRPC6, membrane potential dye fluorescence, at 10 µM, maximal acetylcholine added after compound; active compounds read high
# [12] = molecular target: Short transient receptor potential channel 4 (Mus musculus) (UniProt Q9QUQ5); assay: calcium flux activators in TRPC4/5HT1a cells, counter-screen for TRPC4 activator project, cell-based, second counter screen, HEK293 TRPC4/5HT1a, Fluo-4 (AID 434977;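 active means calcium signal rise above buffer-control mean plus 5 SD in both duplicates, and also a hit in the primary screen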); details: Fluo-4 calcium flux, at 10 µM; active compounds read high
# [13] = serotonin-gated TRPC4 signal block – cell-based, second counter screen, HEK293 TRPC4/5HT1a, Fluo-4, counter-screen for TRPC4 inhibitor project, confirmation (AID 434978;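 active means primary screen active whose calcium signal fell more than 3 SD beyond the full-serotonin control mean in both duplicate plates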;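 on outcome: serotonin given first at submaximal then at maximal dose after compound preincubation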); details: Fluo-4 calcium flux, at 10 µM, serotonin added to trigger calcium flux; active compounds read high
# [14] = test system: TRPC4 (mouse), co-expressed with 5HT1a in HEK293; assay: enhancement of serotonin-evoked TRPC4 response – cell-based, second counter screen, HEK293 TRPC4/5HT1a, Fluo-4, counter-screen for TRPC4 potentiator project, confirmation (AID 434979;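 active means signal rise over 3 SD above mean of control wells given weak agonist, in both repeats and first screen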); details: Fluo-4 calcium flux, at 10 µM, serotonin added at its EC20 dose; active compounds read high
# [15] = nonspecific calcium rise without TRPC4 – cell-based, HEK293 mu-opioid receptor line, counter-screen for TRPC4 activator project, confirmation (AID 449723;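 active means hit in primary screen, with calcium signal over 5 SD above buffer well mean in both duplicates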;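 further: counter screen cells carry the mu-opioid receptor alone and lack TRPC4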); details: HEK293 mu-opioid cells, Fluo-4 calcium fluorescence, at 10 µM; active compounds read high
# [16] = nonspecific potentiation of DAMGO calcium response – cell-based, HEK293 mu-opioid receptor line, counter-screen for TRPC4 allosteric potentiator project, confirmation (AID 449724;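 active means calcium signal rise more than 3 SD above the low-dose agonist control mean, in both duplicate plates and the primary screen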); details: HEK293 mu-opioid receptor cells, Fluo-4 calcium flux, at 10 µM, compound added before EC20 DAMGO stimulus; active compounds read high
# Sequence of Short transient receptor potential channel 4 (Mus musculus) (Q9QUQ5 whole entry, looked up): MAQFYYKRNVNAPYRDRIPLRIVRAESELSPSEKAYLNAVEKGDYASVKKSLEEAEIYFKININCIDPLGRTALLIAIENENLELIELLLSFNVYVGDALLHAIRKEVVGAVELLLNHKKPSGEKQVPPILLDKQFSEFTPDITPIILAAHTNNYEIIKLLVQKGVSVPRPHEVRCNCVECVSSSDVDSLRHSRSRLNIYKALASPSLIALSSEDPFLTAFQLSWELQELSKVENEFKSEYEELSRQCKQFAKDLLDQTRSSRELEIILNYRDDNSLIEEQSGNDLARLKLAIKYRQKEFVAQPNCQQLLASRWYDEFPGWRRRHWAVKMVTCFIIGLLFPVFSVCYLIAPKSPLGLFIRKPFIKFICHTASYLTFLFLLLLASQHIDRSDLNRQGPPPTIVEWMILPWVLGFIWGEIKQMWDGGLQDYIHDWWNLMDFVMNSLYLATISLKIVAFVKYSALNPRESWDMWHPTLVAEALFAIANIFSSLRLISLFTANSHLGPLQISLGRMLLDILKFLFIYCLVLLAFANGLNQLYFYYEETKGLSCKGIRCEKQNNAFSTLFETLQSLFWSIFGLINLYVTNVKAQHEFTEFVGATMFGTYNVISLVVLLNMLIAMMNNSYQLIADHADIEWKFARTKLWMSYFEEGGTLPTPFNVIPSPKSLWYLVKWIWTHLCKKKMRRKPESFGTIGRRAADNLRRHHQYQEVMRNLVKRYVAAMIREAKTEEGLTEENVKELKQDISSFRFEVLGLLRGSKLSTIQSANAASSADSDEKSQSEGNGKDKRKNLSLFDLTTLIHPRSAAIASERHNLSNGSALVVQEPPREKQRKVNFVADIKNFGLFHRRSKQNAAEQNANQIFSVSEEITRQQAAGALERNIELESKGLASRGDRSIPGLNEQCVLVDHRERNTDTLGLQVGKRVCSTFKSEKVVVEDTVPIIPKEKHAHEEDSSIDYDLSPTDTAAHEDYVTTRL
# Sequence of Short transient receptor potential channel 6 (Mus musculus) (Q61143 whole entry, looked up): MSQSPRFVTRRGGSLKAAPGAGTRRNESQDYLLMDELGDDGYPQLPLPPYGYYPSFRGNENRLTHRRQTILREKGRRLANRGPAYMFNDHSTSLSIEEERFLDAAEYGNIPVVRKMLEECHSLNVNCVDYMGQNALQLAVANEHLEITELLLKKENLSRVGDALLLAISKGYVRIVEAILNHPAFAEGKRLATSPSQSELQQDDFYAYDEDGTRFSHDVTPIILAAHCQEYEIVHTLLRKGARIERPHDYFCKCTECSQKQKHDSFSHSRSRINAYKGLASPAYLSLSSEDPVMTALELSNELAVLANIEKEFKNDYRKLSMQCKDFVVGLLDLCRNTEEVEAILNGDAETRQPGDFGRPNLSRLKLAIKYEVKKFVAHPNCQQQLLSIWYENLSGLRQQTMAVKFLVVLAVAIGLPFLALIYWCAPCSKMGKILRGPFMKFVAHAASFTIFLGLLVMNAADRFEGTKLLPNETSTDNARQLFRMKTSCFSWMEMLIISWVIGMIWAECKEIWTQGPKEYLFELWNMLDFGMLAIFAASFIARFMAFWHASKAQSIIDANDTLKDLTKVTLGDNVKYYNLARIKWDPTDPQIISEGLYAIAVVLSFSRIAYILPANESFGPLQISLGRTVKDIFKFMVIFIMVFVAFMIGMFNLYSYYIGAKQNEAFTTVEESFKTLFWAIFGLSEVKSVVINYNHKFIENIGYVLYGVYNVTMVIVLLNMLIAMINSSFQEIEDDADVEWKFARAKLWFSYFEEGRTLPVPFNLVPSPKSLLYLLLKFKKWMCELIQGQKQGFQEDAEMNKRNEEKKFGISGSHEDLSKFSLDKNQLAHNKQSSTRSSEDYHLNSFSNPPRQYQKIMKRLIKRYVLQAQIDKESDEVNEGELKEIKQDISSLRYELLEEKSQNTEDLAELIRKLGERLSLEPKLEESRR
SMILES,outcome [1],outcome [2],outcome [3],outcome [4],inhibition [5],inhibition [6],outcome [7],outcome [8],outcome [9],outcome [10],outcome [11],outcome [12],inhibition [13],outcome [14],outcome [15],outcome [16],outcome [13],outcome [6],outcome [5]
Cc1ccccc1CN1CCCC(C(=O)Nc2ccccc2Oc2cccnc2)C1 (stereo not given),inactive,inactive,inactive,inactive,88% (active),51% (active),inactive,inactive,inactive,inactive,inactive,inactive,39.9% (active),inactive,inactive,inactive,,,
CN(C)C(CNC(=O)c1oc2ccccc2c1CSc1ncn[nH]1)c1ccco1 (stereo not given),inactive,inactive,inactive,inactive,85% (active),48% (active),inactive,inactive,inactive,inactive,inactive,inactive,,inactive,inactive,inactive,inactive,,
Cc1cc(C)nc(NC(N)=NC2CCCCC2)n1,inactive,inactive,inactive,inactive,92% (active),43% (active),inactive,inactive,inactive,inactive,inactive,inactive,21.9% (active),inactive,inactive,inactive,,,
CCCCNc1nc(-c2ccccc2)c(C(=O)OCC)cc1C#N,inactive,inactive,inactive,inactive,94% (active),,inactive,inactive,inactive,inactive,inactive,inactive,15% (active),inactive,inactive,inactive,,inactive,
CCCCOc1ccc(Nc2cc(Cl)ccc2C(=O)O)cn1,inactive,inactive,inactive,inactive,,,inactive,inactive,inactive,inactive,inactive,inactive,27.6% (active),inactive,inactive,inactive,,inactive,inactive
Cc1ccc(C[n+]2cc(-c3ccc(Cl)cc3)n3c2CCC3)cc1,inactive,inactive,inactive,inactive,73% (active),64% (active),inactive,inactive,inactive,inactive,inactive,inactive,41.9% (active),inactive,inactive,inactive,,,
Cc1nc(Cl)c(Cl)n1CCOc1ccccc1,inactive,inactive,inactive,inactive,94% (active),46% (active),inactive,inactive,inactive,inactive,inactive,inactive,18.9% (active),inactive,inactive,inactive,,,
Fc1ccccc1COc1ccccc1CNCc1ccncc1,inactive,inactive,inactive,inactive,79% (active),,inactive,inactive,inactive,inactive,inactive,inactive,,inactive,inactive,inactive,inactive,inactive,
OC(COc1ccccc1)CN1C2=NCCCN2c2ccccc21 (stereo not given),inactive,inactive,inactive,inactive,84% (active),,inactive,inactive,inactive,inactive,inactive,inactive,,inactive,inactive,inactive,inactive,inactive,
O=C(Nc1ccccc1N1CCN(C(=O)c2ccc(Cl)cc2)CC1)c1cccc([N+](=O)[O-])c1,inactive,inactive,inactive,inactive,81% (active),52% (active),inactive,inactive,inactive,inactive,inactive,inactive,36.6% (active),inactive,inactive,inactive,,,
Clc1cccc(C[n+]2cc(-c3ccccc3)n3c2CCC3)c1,inactive,inactive,inactive,inactive,95% (active),51% (active),inactive,inactive,inactive,inactive,inactive,inactive,15.5% (active),inactive,inactive,inactive,,,
COc1ccc(C2NC(C(=O)O)Cc3c2[nH]c2ccccc32)cc1CN1CCN(c2ccc(F)cc2)CC1 (stereo not given),inactive,inactive,inactive,inactive,58% (active),,inactive,inactive,inactive,inactive,inactive,inactive,41.6% (active),inactive,inactive,inactive,,inactive,
O=C(C[N+]1(CC#Cc2ccccc2)CCCCC1)c1ccc(Cl)cc1,inactive,inactive,inactive,inactive,86% (active),,inactive,inactive,inactive,inactive,inactive,inactive,40.2% (active),inactive,inactive,inactive,,inactive,
CCCSc1nc(N)nc(-c2cccs2)c1C#N,inactive,inactive,inactive,inactive,89% (active),50% (active),inactive,inactive,inactive,inactive,inactive,inactive,36.8% (active),inactive,inactive,inactive,,,
CC(=O)Oc1ccc(/C=C(\NC(=O)c2ccco2)C(=O)NCc2ccccc2)cc1,inactive,inactive,inactive,inactive,82% (active),,inactive,inactive,inactive,inactive,inactive,inactive,44.5% (active),inactive,inactive,inactive,,inactive,
